Hits are enriched below; roughly 8% of the tested compounds scored in any of these assays.
ELG1 DNA repair: ELG1-dependent DNA repair inhibition | 330,000 tested, 2.3% active | HEK293T ELG1-luciferase reporter, luminescence, 16 h; DNA damage induced by 5-fluorouridine | Potency, µM (highest dose often 46.1 µM), actives largely listed as inhibitors; also: nearly all actives have a fitted effect of over 55% in size
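Reporter activity after DNA damage by 5-fluorouridine is monitored. Compound-treated cells incubate 16 hr at 37 °C, then ONE-Glo is added for 30 min before luminescence reading.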
VP16 counter: counter-screen for ROR gamma inhibitors: Gal4-VP16 reporter; AID 2546; 310,000 tested, 3.5% active; Potency, µM (series often up to 53.6 µM), hits mostly inhibitors; Drosophila S2 Gal4-VP16 UAS-luciferase, luminescence, 20 h;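 also: Gal4-VP16 expression switched on by copper sulfate through the metallothionein promoter; nearly all actives have a fitted effect of over 50% in size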
TSHR antagonist: antagonists of human thyroid stimulating hormone receptor. P16473. activity change, negative = inhibition, % at 11.5 µM. 330,000 tested, 0.2% active. TSHR-expressing cells, TSH-stimulated cAMP HTRF, 2 h; hits give low values;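 active = activity change below a set negative limit, meaning inhibition stronger than a set level, cut at about -70% in these data; inconclusive = activity change between two set negative limits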
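Antagonism was scored as loss of TSH-driven cAMP in TSHR cells, stimulated with 4nM TSH (EC80) for 2 hours at 37 deg C and detected by homogeneous HTRF competition immunoassay.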
Coupling enz: coupling enzyme interference in Giardia aldolase counter-screen; AID 2472; coupling enzyme system counterscreen, AmpLite Red fluorescence; activity change, negative = inhibition, % at 58.2 µM, hits read low; 290,000 tested, 0.67% active; in the data active = activity change below about -30%
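Fluorescence at 525 nm excitation and 598 nm emission measured inhibition of the coupled detection system without aldolase. Compounds (at 57.5 uM final) were preincubated 10 min at room temperature with coupling enzyme reagent before a 20 min substrate/AmpLite Red step.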
RORg inh: ROR gamma (mouse) transcription inhibition; AID 2551; P51450; 310,000 tested, 5.4% active; Drosophila S2 Gal4-RORgamma UAS-luciferase reporter, 20 h; Potency, µM (titrated, usually from 53.6 µM), most hits filed as inhibitors; also: nearly all actives have a fitted effect of over 60% in size
Target sequence (P51450 whole entry, looked up, the tested form may be a part): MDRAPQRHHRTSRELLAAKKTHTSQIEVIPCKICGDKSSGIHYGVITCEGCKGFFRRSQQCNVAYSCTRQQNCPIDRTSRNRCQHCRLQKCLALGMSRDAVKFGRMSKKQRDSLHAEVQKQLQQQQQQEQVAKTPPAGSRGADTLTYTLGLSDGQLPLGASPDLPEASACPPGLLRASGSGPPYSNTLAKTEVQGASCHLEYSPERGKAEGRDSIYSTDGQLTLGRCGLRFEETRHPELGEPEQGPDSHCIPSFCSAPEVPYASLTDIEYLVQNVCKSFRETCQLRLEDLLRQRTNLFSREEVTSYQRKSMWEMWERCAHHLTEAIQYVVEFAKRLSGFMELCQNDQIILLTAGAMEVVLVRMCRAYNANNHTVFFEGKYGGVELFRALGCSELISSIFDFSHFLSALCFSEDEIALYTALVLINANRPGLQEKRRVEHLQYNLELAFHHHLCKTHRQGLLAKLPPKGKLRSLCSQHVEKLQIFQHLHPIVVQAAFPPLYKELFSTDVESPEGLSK
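Schneider cells (Drosophila), stable Gal4 DBD–ROR gamma + UAS-luc; 1 hr cmpd preincubation; Cu2+ induction 700 uM final; 20 hr ambient; luminescence.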
Hits are given with their value; n = inactive; u = inconclusive; x = not tested or not shown; [ ] = dose if it differs, or a comment. Unless noted, calls follow the shape of the dose curve; as a rule, active = well fitted curve in the direction sought with a large enough effect; inconclusive = small, poorly fitted or top-dose-only effect, or another doubt; inactive = no such curve, though single readings can be large; an effect the other way counts as inactive or inconclusive.

SMILES | ELG1 DNA repair | VP16 counter | TSHR antagonist | Coupling enz | RORg inh
CCC(NC(=O)NNC(N)=S)(C(F)(F)F)C(F)(F)F | n | n | n | n | 11µM
COc1ccc(NC(=S)N2CCN(c3ccccn3)CC2)cc1OC | n | n | n | n | u
O=C(COc1ccc(Br)cc1)NCCNC(=O)c1ccncc1 | n | n | n | n | n
O=C(/C=C/c1ccco1)NC(=S)Nc1nc(-c2ccc3ccccc3c2)cs1 | n | u | n | n | 7.9µM
CCOc1ccc(N=Nc2ccc(N)cc2N)cc1 | x | 10µM | x | x | 8.91µM
N#CCc1nn(-c2ccccc2)c2ncnc(N)c12 | n | n | n | n | n
COc1cccc(Nc2nc(N)c([N+](=O)[O-])c(N3CCOCC3)n2)c1 | 23µM | n | n | n | n
CCCCn1c(N)c(N(CCOC)C(=O)CCC2CCCCC2)c(=O)[nH]c1=O | n | x | n | x | x
Nc1c2c(nc3sc4c(c13)CCCC4)-c1ccccc1CC2 | u | 10µM | n | n | u
CC(C)[C@@H]1CC[C@@H](C)C[C@H]1OC(=O)C[n+]1cc(-c2ccc(Cl)cc2)n2c1CCCCC2 | 20.6µM | 11.2µM | n | n | u
COC(=O)C1=C(C(=O)OC)[C@@H]2N(Cc3ccccc3)c3ccccc3[C@@]23C[C@@H](C(=O)OC)N(C(=O)c2cccs2)C3=N1 | n | 18µM | n | n | u
N#Cc1cccc(NS(=O)(=O)c2ccccc2Cl)c1 | n | x | n | x | x
COc1ccccc1NC(=O)Nc1nc(CC(=O)Nc2ccc(F)cc2)cs1 | u | x | n | x | x
C[C@H](NCCc1ccc(O)cc1)[C@@H](O)c1ccc(O)cc1 | x | n | x | n | n
CC(C)CN(CC(C)C)C(=S)Nc1ccc(Cl)cc1 | n | 20µM | n | n | 3.98µM
CC(=O)Nc1cccc(C(=O)NC2CCCc3c2cnn3-c2ccc(C(C)(C)C)cc2)c1 (stereo unspecified) | 8.2µM | n | n | n | u
O=C(NC(=S)Nc1ccc(NC(=O)c2cccs2)cc1)c1ccco1 | u | u | n | n | u
Cc1ccc(C)c(N2CC(C(=O)OCC(=O)Nc3cc(C)on3)CC2=O)c1 (stereo unspecified) | n | n | n | n | n
COc1cccc(CNC(=O)c2nnn(CC(=O)Nc3cccc(C)c3)c2N)c1 | n | n | n | n | n
NNC(=S)NCc1ccc2c(c1)OCO2 | n | 8.9µM | n | n | 7.9µM
CNC1C(O)C2OC3OC(C)CC(=O)[C@@]3(O)O[C@H]2[C@H](NC)C1O (stereo partly specified) | x | n | x | n | n
O=C(Nc1cc(C(F)(F)F)ccc1Cl)C(Sc1nnc(-c2cccs2)o1)c1ccccc1 (stereo unspecified) | n | u | n | n | 11µM
COc1ccc2[nH]c(=O)c(CN(Cc3ccccc3OC)Cc3nnnn3CC3CCCO3)cc2c1 (stereo unspecified) | 16µM | n | n | n | n
Cc1csc(NC(=O)CCC(=O)N(CC(=O)NC2CCCCC2)c2ccccc2)n1 | n | n | n | n | n
COc1ccc2c(c1OC)C(Cc1ccccc1)N1CCc3cc4c(cc3C1=C2)OCO4 (stereo unspecified) | x | 14.1µM | x | -32.7 | u
SMILES | ELG1 DNA repair | VP16 counter | TSHR antagonist | Coupling enz | RORg inh
O=C(Nc1ccccc1O)C(c1ccccc1)c1ccccc1 | 4.6µM | 16µM | n | n | u
COc1ccc(N2CCN(CCCNC(=O)C3CCC(CNc4nc(=S)[nH]c5ccccc45)CC3)CC2)cc1 (stereo unspecified) | u | n | n | n | n
CC1(CCc2ccccc2)NC(=O)N(CC(=O)N2CC(=O)Nc3ccccc32)C1=O (stereo unspecified) | n | n | -76.8 | n | n
Cn1c(=O)c2c(nc(NCc3ccco3)n2C/C=C/c2ccccc2)n(C)c1=O | 4.61µM | 4.47µM | n | n | 2.24µM
Cc1cc(=O)[nH]c(SCC(=O)Nc2nonc2C)n1 | n | n | n | n | n
COc1ccc(N2C(=O)CC(Sc3nnc(-c4ccccc4)o3)C2=O)cc1 (stereo unspecified) | n | u | n | n | 5.6µM
COc1ccc(-c2ccccc2C2NC(C(=O)O)CCC2C)cc1 (stereo unspecified) | x | n[10 µM] | x | n | n[10 µM]
CCC/C=C(\CCC)C(NS(=O)(=O)c1ccccc1)c1ccc(C(F)(F)F)cc1 (stereo unspecified) | x | u | x | n | u
CCN(CC)C(=O)c1ccc2c(=O)n(Cc3ccc4c(c3)OCO4)c(=S)[nH]c2c1 | n | u | n | n | 11µM
Oc1ccc(CN2CCCc3ccccc32)c2cccnc12 | n | 13µM | n | n | 7.9µM
CCCCC(=O)NC(c1cccc([N+](=O)[O-])c1)c1c(OC(C)=O)ccc2ccccc12 (stereo unspecified) | u | u | n | n | n
COc1cc(-c2nc(C(=O)NC3CCCCC3)cc3c2[nH]c2ccccc23)cc(OC)c1OC | 5.8µM | n | n | n | n
CCOc1ccc(OCc2ccc(C(=O)O)o2)cc1 | u | n[0.365 µM] | n | n | 10µM
CC(C1CC2CCC1C2)n1c(-c2cccs2)n[nH]c1=S (stereo unspecified) | n | u | n | n | 0.79µM
Cc1nn(-c2ccccc2)c(C)c1NC(=O)COC(=O)Cc1ccccc1F | n | x | n | x | x
Cc1ccc(OC(F)F)c(NC(=O)Nc2cccc(C(F)(F)F)c2)c1 | u | 6.31µM | n | n | 5.01µM
O=C(CCCCN1CCCCC1)c1ccc2c(c1)Cc1ccccc1-2 | n | u | n | n | 12.6µM
O=C(C[C@@H]1C/C=C\C[C@H](NC(=O)OCC2c3ccccc3-c3ccccc32)C(=O)O[C@H](c2ccccc2)CNC1=O)NCCO | n | x | n | x | x
CCOc1ccc(C(=O)NCC(=O)NNC(=O)c2ccco2)cc1OCC | n | x | n | x | x
CCOc1ccccc1C(=O)NN1C(=O)CCC1=O | n | u | n | n | 6.31µM
O=C(NC(=S)NC1CCCCC1)c1ccc(F)cc1 | u | 4.47µM | n | x | 3.16µM
COc1ccc(NC(=O)NCCN2CCN(c3cccc(Cl)c3)CC2)cc1 | n | n | n | -32 | n
CCN(CC)S(=O)(=O)c1cccc(NC(=O)C(=O)c2c(-c3ccccc3)cc3ccccn23)c1 | 16.4µM | n | n | n | 7.94µM
O=C(N/N=C/c1cccs1)c1ccc2c(c1)OCO2 | u | u | n | n | 14.1µM
Nc1c(C(=O)NCc2ccc(F)cc2)c2nc3ccccc3nc2n1CCCN1CCOCC1 | u | u | n | n | n
O=C(N=Nc1c(O)[nH]c2ccccc12)c1ccc(CN2CCOCC2)cc1 | n | n | n | n | n
CCOC(=O)C1(CCOc2ccccc2)CCN(Cc2cccc3c2OCO3)CC1 | u | n | n | n | n
NS(=O)(=O)c1ccc(Nc2ccc([N+](=O)[O-])c3nonc23)cc1 | n | n | n | -32.8 | n

Screening results as filed in PubChem BioAssay.
